Reference: PubChem BioAssay AID2732 (Emory University Molecular Libraries Screening Center, 2010)
About 8,200 (3.7%) of roughly 220,000 compounds were called active. This is one part of a sample in which actives are shown more often than they occur.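 The calls were made as follows: active = compounds that reduced the stress-induced luciferase reporter signal by more than about 70% of percent inhibition (limit read from the data); inactive = the rest.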

Test: blockers of ER-stress CHOP reporter expression – cell-based, unfolded protein response, luciferase reporter, primary screen (AID 2732);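 also: 0% = tunicamycin plus vehicle and 100% = wells without tunicamycin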
Conditions: CHO-K1 CHOP-promoter luciferase, tunicamycin-induced, 15-18 h; at 10 µM; active compounds read high

Row | Compound | inhibition
1 | CCn1c(=O)c2cc(C(=O)Nc3cccc(C(C)=O)c3)sc2c2ccccc21 | -10.2% (inactive)
2 | Cc1ccc(S(=O)(=O)/N=C(/Nc2ccccn2)c2ccc(Cl)cc2)cc1 | 14.2% (inactive)
3 | CCOc1ccc(S(=O)(=O)n2ccnc2)c2ccccc12 | 4.14% (inactive)
4 | O=C(CSc1cccc2cccnc12)N/N=C/c1cccnc1 | 42.7% (inactive)
5 | CC1(C)CC(=O)C=C(Nc2ccccc2)C1 | 5.42% (inactive)
6 | COc1cc(/C=N\NC(=O)CNC(=O)c2cccc([N+](=O)[O-])c2)ccc1O | 8.27% (inactive)
7 | O=C(NCCc1ccccc1)Oc1ccc(Cl)cc1 | -12.7% (inactive)
8 | COc1cc(/C=N/O)ccc1OCc1ccc([N+](=O)[O-])cc1 | 2.17% (inactive)
9 | CCOC(=O)c1ccccc1NS(=O)(=O)c1ccc(OC)cc1 | 9.25% (inactive)
10 | O=C(Cc1ccccc1)N1N=C(c2ccncc2)CC1(O)C(F)(F)F (centres undefined) | 4.37% (inactive)
11 | CCOC(=O)/C(=C\c1ccc([N+](=O)[O-])cc1)C(=O)c1cc(C(C)=O)c(Nc2ccccc2)s1 | 112% (active)
12 | O=c1c2ccccc2c(-c2ccccc2)nn1-c1ccccn1 | 38.6% (inactive)
13 | Cc1ccc(C(=O)c2c(NC(=O)c3ccccc3)sc(C)c2C)cc1 | 53.1% (inactive)
14 | CC(C)n1c(=S)[nH]c2cc(C(F)(F)F)ccc21 | 22.9% (inactive)
15 | CCC(C(=O)OCC(=O)Nc1c(Cl)cc(Cl)cc1Cl)c1ccccc1 (centres undefined) | 48.2% (inactive)
16 | O=C1[C@@H]2C(c3cccnc3)=NO[C@@H]2C(=O)N1c1ccc(Cl)cc1Cl | 19.2% (inactive)
17 | NC1=NC(=O)C(Cc2cccc(Cl)c2Cl)S1 (centres undefined) | -11.3% (inactive)
18 | CC(C)C(c1nnnn1Cc1ccccc1)N1CCC(C(N)=O)CC1 (centres undefined) | 76.1% (active)
19 | Cc1ccc(O)c(CNc2nc3ccccc3n2C)c1 | 11.9% (inactive)
20 | Cc1ccc(C(=O)OC2CCCN(C)C2)cc1 (centres undefined) | 7.84% (inactive)
21 | COc1ccc(CC(=O)NC(C)CCc2ccccc2)cc1 (centres undefined) | -12.2% (inactive)
22 | O=C(NNc1ncnc2c1cnn2-c1ccccc1)c1ccco1 | 2.45% (inactive)
23 | CC(/C=C/c1ccco1)=N/NC(=O)C1COc2ccccc2O1 (centres undefined) | 0.12% (inactive)
24 | CCC(=O)/C=C1\Sc2ccccc2N1CC | 14.1% (inactive)
25 | Cc1nnc(NC(=O)Nc2ccc(Cl)c(Cl)c2)s1 | 86.9% (active)

Row | Compound | inhibition
26 | COc1ccc(CCN2C(=O)CC(N3CCC(C(N)=O)CC3)C2=O)cc1OC (centres undefined) | -9.45% (inactive)
27 | O=C(COC(=O)c1ccc[nH]c1=O)Nc1ccc2c(c1)OC(F)(F)O2 | -4.76% (inactive)
28 | O=C(Cn1cc(C(F)(F)F)ccc1=O)N/N=C/c1ccc(Cl)cc1Cl | 104% (active)
29 | OCC1(Cc2ccccc2C(F)(F)F)CCN(Cc2ccncc2)CC1 | 1.13% (inactive)
30 | CCN(CC)CCn1cnc2c1c(=O)n(CCOC(=O)c1cc(OC)c(OC)c(OC)c1)c(=O)n2C | -3.64% (inactive)
31 | Cc1ccc(-c2noc(CSc3nnc(-c4ccncc4)n3-c3ccc(F)cc3)n2)cc1 | 35.3% (inactive)
32 | C=C(C)CNC(=S)Nc1ccc(S(=O)(=O)Nc2cnc3ccccc3n2)cc1 | 11.6% (inactive)
33 | Cc1cc(C)c(C)c(S(=O)(=O)N[C@@H](C)C(=O)OC(C)C(=O)NC(N)=O)c1C (some centres undefined) | -9.66% (inactive)
34 | O=C1/C(=C/c2coc3ccc(O)cc3c2=O)SC(=S)N1c1ccccc1 | -12.8% (inactive)
35 | Nc1nonc1-c1nc2ccccc2n1Cc1ccc(F)cc1 | 84.3% (active)
36 | O=C(Cc1c(F)cccc1Cl)Nc1ncc([N+](=O)[O-])s1 | 9.25% (inactive)
37 | O=C(/C=C/Nc1ccc(S(=O)(=O)Nc2cnc3ccccc3n2)cc1)c1cccnc1 | 12.4% (inactive)
38 | Cc1cc(C)nc(NC(=O)/C=C/c2ccc(Cl)cc2)n1 | 8.16% (inactive)
39 | COc1ccc(C(=O)c2oc3ccc(Br)cc3c2NC(C)=O)cc1 | 10% (inactive)
40 | CCOC(=O)c1nnn(-c2nonc2OC)c1-c1ccccc1 | 24.9% (inactive)
41 | Cc1ccc(-n2c(SCC(=O)Nc3ccc4c(c3)OCO4)nnc2-c2ccccn2)cc1 | 23% (inactive)
42 | O=C(COC(=O)CCc1nc2ccccc2c(=O)[nH]1)Nc1ccc(N2CCOCC2)cc1 | 12.7% (inactive)
43 | CC1C(=O)NC(=O)C1c1ccccc1 (centres undefined) | 8.56% (inactive)
44 | NNC(=O)c1cccc(COCC(F)(F)C(F)F)c1 | -3.75% (inactive)
45 | Oc1ccc(N=Cc2sc3ccccc3c2Cl)cc1 | 81.8% (active)
46 | Cn1c(=O)oc2cc(S(=O)(=O)N3CCC(C(=O)Nc4ccc(OC(F)(F)F)cc4)CC3)ccc21 | 12% (inactive)
47 | CC/C(=N\NC(=S)NC(C)C)c1ccc(OC(F)F)cc1 | 11.9% (inactive)
48 | CC(C)(C)c1ccc(NC(=O)COC(=O)CCc2nc3ccccc3c(=O)[nH]2)cc1 | 20% (inactive)
49 | Cc1ccc(-c2nnn(CC(=O)N(Cc3ccco3)C(C(=O)NC(C)(C)C)c3ccncc3)n2)o1 (centres undefined) | 6.52% (inactive)
50 | COc1cc(C(F)(F)F)c(C(=O)N(C)c2ccc(Cl)cc2)cn1 | 13.6% (inactive)

Row | Compound | inhibition
51 | Cc1cc2cc3c(cc2nc1SCC(=O)Nc1c(C)cccc1C)CCC3 | 79.2% (active)
52 | CCOc1ccccc1N1CN(Cc2ccccc2)CNC1=S | 3.01% (inactive)
53 | O=S(=O)(c1cccc(-c2nnc3n2CCCCC3)c1)N1CCOCC1 | 7.35% (inactive)
54 | Cc1ccc(NC(=O)CC(=O)Nc2ccc(C)cc2)cc1 | 20.6% (inactive)
55 | Brc1ccc(-c2n(-c3ccccn3)c3ccccc3[n+]2-c2ccccn2)cc1 | 24.6% (inactive)
56 | O=C(N/N=C/c1ccc(OCc2ccccc2)cc1)c1ccc(O)cc1 | -37.6% (inactive)
57 | Cn1c(CC2Sc3ccccc3NC2=O)nnc1SCC(=O)c1ccc(Cl)cc1 (centres undefined) | 11.3% (inactive)
58 | COc1ccc(/C=C/C(=O)Nc2cccnc2)cc1OC | 2.86% (inactive)
59 | COc1ccc2oc(N)c(C=O)c(=O)c2c1 | 13.1% (inactive)
60 | Cc1onc(NC(=O)c2ccc([N+](=O)[O-])o2)c1Br | -20.6% (inactive)
61 | Cc1ccc(C(=O)Nc2nnc(-c3cccs3)s2)cc1C | 48.9% (inactive)
62 | Cc1cccc(N2CCN(C(=O)c3ccccc3NC(=O)C3CCCCC3C(=O)O)CC2)c1 (centres undefined) | 13.9% (inactive)
63 | CCN1CCN(C(c2cccnc2)c2cc(Cl)c3cccnc3c2O)CC1 (centres undefined) | -101% (inactive)
64 | N#Cc1ccc(Oc2ccc(C(F)(F)F)cc2NC(=O)c2ccc(F)cc2)cc1 | 6.42% (inactive)
65 | O=C1N=C(N2CCc3ccccc3C2)S/C1=C\c1ccc(O)cc1 | -2.8% (inactive)
66 | O=C(CNc1ccc(F)cc1F)NC(=O)NCc1ccco1 | 10.8% (inactive)
67 | COc1ccc(N=C(C)c2sc3ccccc3c2O)cc1 | 1.74% (inactive)
68 | COC(=O)c1cc(Cl)c(NC(=O)c2ccco2)cc1OC | -8.18% (inactive)
69 | N#C/C(=C\N1CCOCC1)S(=O)(=O)c1ccc(Cl)cc1 | 21.5% (inactive)
70 | CCCCCC(=O)Nc1ccc(C(=O)N/N=C/c2ccc([N+](=O)[O-])cc2)cc1 | 73.8% (active)
71 | CC(=O)Nc1ccc(/C=N/NC(=O)c2cccs2)cc1 | -21.6% (inactive)
72 | O=C(NCC(c1cccs1)N1CCOCC1)c1cc(-c2ccccn2)nc2ccccc12 (centres undefined) | 7.03% (inactive)
73 | Cc1ccc(SCC(=O)Nc2ncc(C)s2)cc1 | 4.03% (inactive)
74 | C=CCN(CC=C)S(=O)(=O)c1ccc(C(=O)Nc2nc3c(s2)CCc2ccccc2-3)cc1 | 71% (active)
75 | Cc1cccc(NC(=O)Nc2cccc(Oc3c(F)c(F)c(F)c(F)c3F)c2)c1 | 97.1% (active)

Row | Compound | inhibition
76 | CN(c1ccc2nc3ccccc3c(=O)n2n1)C1CCCCC1 | 84.1% (active)
77 | CC(C)NC(=O)NNc1c(Cl)cncc1Cl | 5.99% (inactive)
78 | CC(C)(C)c1nnc(NC(=O)C2c3ccccc3Oc3ccccc32)s1 | 45.8% (inactive)
79 | COc1cc(SC#N)ccc1N=Cc1c(C)[nH]n(-c2ccc(C)cc2)c1=O | 107% (active)
80 | CC1=NN(C(=O)Cc2ccc(C)cc2)C(O)(c2cccnc2)C1 (centres undefined) | 73.8% (active)
81 | CN(C)CCCN(Cc1cc2cc3c(cc2[nH]c1=O)OCCO3)C(=O)NC1CCCCC1 | 5.43% (inactive)
82 | Cc1ccc(C(=O)NNC2=Nc3cc([N+](=O)[O-])ccc3OC2)cc1 | -15.9% (inactive)
83 | O=C(CN1CCOCC1)N/N=C/c1ccc(-c2ccc(Br)cc2)o1 | 32.5% (inactive)
84 | CCc1ccc(Nc2ncc3c(n2)CC(c2ccco2)CC3=O)cc1 (centres undefined) | 78.5% (active)
85 | Cc1nc2cc3c(cc2s1)OCO3 | 14% (inactive)
86 | COC(=O)c1noc(C)c1-c1ccnn1C(=O)c1ccc(Cl)cc1 | -0.96% (inactive)
87 | CSc1nc2ccc(S(=O)(=O)N3CCc4ccccc43)cc2s1 | 71% (active)
88 | O=C(O)COc1ccc(-c2nccc(-c3cccs3)n2)cc1 | 73.8% (active)
89 | CN(c1ccc(OCC(=O)NC2=NCCS2)cc1)S(=O)(=O)c1ccc(F)cc1 | -3.41% (inactive)
90 | O=C(O)CCn1c(O)c(C=C2N=c3ccccc3=N2)sc1=S | 80.2% (active)
91 | Cc1cc(CO)nn1-c1ccc([N+](=O)[O-])cc1 | 7.27% (inactive)
92 | COC(=O)c1ccc(C2C(Oc3ccccc3C)C(=O)N2CCc2ccc(OC)c(OC)c2)cc1 (centres undefined) | 18.6% (inactive)
93 | Cc1cc(-c2n[nH]c(=S)n2/N=C/C(Br)=C/c2ccccc2)n[nH]1 | 106% (active)
94 | CNc1ncnc2c1ncn2[C@@H]1O[C@H](CO)[C@H](O)C1O (some centres undefined) | 10.8% (inactive)
95 | CCc1ccc[n+](-c2nc([O-])sc2C=O)c1 | 9.23% (inactive)
96 | COC(=O)c1ccc(NC(=O)Nc2ccc(C)cc2)cc1 | 26.6% (inactive)
97 | CSc1ccc(S(=O)(=O)Nc2cccc(F)c2)cc1 | 74.6% (active)
98 | COc1cccc(-c2cnc(OC(C)(C)C)nc2OC(C)(C)C)c1 | 91.8% (active)
99 | N#Cc1ccccc1NC(=O)COc1c(Br)cc(Br)c2cccnc12 | 88.1% (active)
